PubChem BioAssay AID743312 (Broad Institute, 2014)
Results with a measured potency or affinity are listed apart. Unmarked numbers belong to inactive results. The source made the active and inactive calls. The rule behind the calls is not given here.

Experiment: toxicity to A549 lung cells – cell-based, plate reader, dry powder, set 6, cytotoxicity control, dose response (AID 743312)
Conditions: series mostly up to 26 µM; activity change, negative = cytotoxicity: at the top concentration

Structure (SMILES) | activity change, negative = cytotoxicity | outcome
CSc1nc2ccccc2n1CCOc1ccccc1 | -2.73% | –
COc1cc(C)ccc1OCCn1cnc2ccccc21 | -1.25% | –
Cc1ccccc1OCCn1cnc2ccccc21 | -4.27% | –
CC(C)(C)c1ccc(OCCn2cnc3ccccc32)c(Cl)c1 | -14.9% | –
Cc1cccc(OCCn2c(=S)[nH]c3ccccc32)c1 | -37.9% | –
Fc1cccc2c1[nH]c(=S)n2CCOc1ccccc1 | -11.3% | –
CC(C)Oc1cccc(OCCn2cnc3ccccc32)c1 | 18.7% | –
CCCc1nc2ccccc2n1CCOc1ccccc1 | -24.4% | –
COCc1nc2ccccc2n1CCOc1ccc(C(C)(C)C)cc1 | -14% | –
CCCCc1nc2ccccc2n1CCOc1ccccc1 | 14.4% | –
FC(F)(F)c1cccc(OCCn2cnc3ccccc32)c1 | 21.4% | –
Clc1ccc(OCCn2cnc3ccccc32)cc1 | -13.9% | –
COc1cccc(OCCn2cnc3ccccc32)c1 | -10.1% | –
CCc1nc2ccccc2n1CCOc1ccccc1 | -6.05% | –
Cc1ccc(C(C)C)c(OCCn2c(NC#N)nc3ccccc32)c1 | -6% | –
Fc1ccc(OCCn2c(=S)[nH]c3ccccc32)cc1 | 18.4% | –
CC(C)Oc1ccc(OCCn2cnc3ccccc32)cc1 | -7.64% | –
COc1ccc(OCCn2cnc3ccccc32)cc1 | -23.8% | –
Fc1ccc2c(c1)[nH]c(=S)n2CCOc1ccccc1 | – | inactive
Cc1ccc(OCCn2cnc3cc(C)c(C)cc32)cc1 | -14.1% | –
